# Bioassay records (PubChem BioAssay)
# Compounds with a hit are over-represented: about 19% of the library has one in this group of screens.
# ASM inhibitor: Inhibitors of Secretory Acid Sphingomyelinase (S-ASM): qHTS | 340,000 tested, 0.006% active | Potency, µM (titrated, usually from 57.5 µM), usual class: inhibitors | placental ASM, HMU-PC fluorogenic substrate, 60 min
# Target sequence (P17405 47-631 limits assumed): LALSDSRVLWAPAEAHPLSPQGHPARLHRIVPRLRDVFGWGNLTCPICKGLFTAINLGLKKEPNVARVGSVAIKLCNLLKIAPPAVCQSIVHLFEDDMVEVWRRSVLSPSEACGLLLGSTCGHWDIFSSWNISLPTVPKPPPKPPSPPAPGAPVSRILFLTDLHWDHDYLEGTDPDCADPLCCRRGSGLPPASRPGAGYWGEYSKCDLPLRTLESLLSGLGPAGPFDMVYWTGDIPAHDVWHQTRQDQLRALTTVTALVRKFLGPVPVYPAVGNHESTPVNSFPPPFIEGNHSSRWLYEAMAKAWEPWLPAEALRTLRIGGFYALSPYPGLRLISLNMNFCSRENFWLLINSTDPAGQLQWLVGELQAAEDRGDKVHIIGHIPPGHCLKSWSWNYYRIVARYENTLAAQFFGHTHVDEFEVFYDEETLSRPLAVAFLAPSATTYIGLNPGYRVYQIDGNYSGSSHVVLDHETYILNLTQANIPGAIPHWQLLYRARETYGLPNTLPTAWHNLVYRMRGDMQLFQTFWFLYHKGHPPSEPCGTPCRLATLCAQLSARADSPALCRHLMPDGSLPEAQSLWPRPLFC
#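 Fluorescence read-out (Ex 386 nm, Em 447 nm) after stopping the reaction at pH 10. Enzyme: ASM from human placenta; substrate HMU-PC0, 9 uM final; 60 min, 37 °C. Compound preincubation 10 min, ambient temperature.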
# TGFb inhibitor: qHTS for Inhibitors of TGF-b; AID 588855, 2011; HepG2 CAGA-GFP TGF-b/SMAD3 reporter, GFP fluorescence, 18 h; TGF-beta stimulated, 500 pg/mL final; 410,000 tested, 1.2% active; Potency, µM (doses to about 46.1 µM), most hits filed as inhibitors; also: nearly all actives have a fitted effect of over 65% in size
#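 Read-out: total well GFP (ex488/em500-530) summed from mean per-cell fluorescence. Cells: HEPG2 CAGA-GFP, 1% FBS DMEM, 18 h at 37 degrees C with 500 pg/mL final TGF-beta. Unstimulated wells served as the full-inhibition control; stimulated DMSO wells = 0%.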
# TDP1 cell noCPT: qHTS for Inhibitors of human tyrosyl-DNA phosphodiesterase 1 (TDP1): qHTS in cells in absence of CPT; Potency, µM (titrated, usually from 46.2 µM), hits mostly inhibitors; 420,000 tested, 15% active; AID 686978, 2013; DT40 Tdp1-/- hTDP1 cells, no CPT, ATP luminescence, 48 h; also: nearly all actives have a fitted effect of over 55% in size
#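 Camptothecin absent (DMSO only). Human TDP1-complemented DT40 knockout cells, 400 cells/well, 37 °C for minimum 48 hr; ATP measured via CellTiter-Glo, 30 min dark incubation, luminescence.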
# DT40 TDP1 CPT: qHTS for Inhibitors of human tyrosyl-DNA phosphodiesterase 1 (TDP1): qHTS in cells in presence of CPT; chicken DT40 Tdp1-/-;hTDP1 cells + 20 nM CPT, ATP luminescence, 48 h; Potency, µM (doses to about 46.2 µM), hits mostly inhibitors; 420,000 tested, 12% active; AID 686979, 2013; also: nearly all actives have a fitted effect of over 55% in size
#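 Cell growth measured by CellTiter-Glo luminescence after a minimum 48 h, 37 C compound exposure with 20 nM CPT in Tdp1-knockout DT40 cells stably expressing hTDP1, seeded 400/well; qHTS titration format.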
# IL1B secr inh: qHTS for Inhibitors of Inflammasome Signaling: IL-1-beta AlphaLISA Primary Screen; activity change, % at 57.5 µM; THP-1 LPS/ATP IL-1B secretion, AlphaLISA, 16 h; stronger effect = lower value; 360,000 tested, 4.7% active; in the data active = activity change below about -50%; inconclusive = mostly about -30% to -49%
#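 THP-1 cells pretreated 1 hr with compounds (up to 57.5 uM final), then stimulated with LPS (250 ng/mL final) plus ATP (1.25 mM final); secreted IL-1B measured by AlphaLISA after 16 hr, decreased signal indicating inhibition.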
# HepG2 tox: qHTS for Inhibitors of TGF-b: Cytotox Counterscreen; HepG2 CAGA-GFP viability, ATP luminescence, 18 h; Potency, µM (titrated, usually from 46.1 µM), actives largely listed as cytotoxic; 410,000 tested, 0.76% active
#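 HepG2 CAGA-GFP cells (1000/well, DMEM with 1% FBS) received compound, then TGF-beta at 500 pg/mL final, and were incubated 18 hours at 37 degrees C. Viability was read by CellTiter-Glo luminescence. Media-only wells were set as complete cell-killing and DMSO as no toxicity.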
# Hits are given with their value; - = inactive; ? = inconclusive; . = no result shown; [ ] = dose if it differs, or a comment. Unless noted, calls follow the shape of the dose curve; as a rule, active = well fitted curve in the direction sought with a large enough effect; inconclusive = small, poorly fitted or top-dose-only effect, or another doubt; inactive = no such curve, though single readings can be large; an effect the other way counts as inactive or inconclusive.
SMILES,ASM inhibitor,TGFb inhibitor,TDP1 cell noCPT,DT40 TDP1 CPT,IL1B secr inh,HepG2 tox
COCc1[nH]nc2c1C(c1ccsc1)C(C#N)=C(N)O2 (stereo not drawn),-,-,-,?,-,-
Cc1ccccc1CSc1nc2[nH]ncc2c(=O)[nH]1,-,-,?,-,-,-
CN1/C(=C\C(=O)COC(=O)CNC(=O)c2ccccc2F)C(C)(C)c2ccccc21,-,-,-,-,-,-
CC(=O)N1CCc2c(sc(NC(=O)C3COc4ccccc4O3)c2C(N)=O)C1 (stereo not drawn),-,-,?,21µM,-,-
COc1cc(C2c3cc4c(cc3OC(NNC(N)=S)C2C)OCO4)cc(OC)c1OC (stereo not drawn),-,?,0.92µM,1.3µM,?,-
O=C(CSc1nnnn1-c1ccc(F)cc1)NNC(=O)c1ccco1,-,-,-,-,-,-
CC(c1nnnn1C(C)(C)C)N(Cc1cccnc1)Cc1ccccc1Cl (stereo not drawn),-,-,?,?,?,-
COc1ccc(-n2ccc(-c3sc(NCc4cc(OC)c5c(c4)OCO5)nc3C)n2)cc1,.,.,?,-[9.04 µM],.,.
c1csc(C2Nc3ccccc3-c3nc4ccccc4n32)c1 (stereo not drawn),-,-,?,16µM,?,-
CC(=O)OCC(=O)[C@@]1(O)CC[C@H]2[C@@H]3CCC4=CC(=O)C=C[C@]4(C)[C@@]3(Cl)[C@@H](Cl)C[C@@]21C,-,-,-,-,?,-
CCC(=O)c1ccc(OCC(=O)c2ccc3c(c2)NC(=O)CO3)cc1,-,-,-,-,-,-
Cc1nn(CC(=O)Nc2cccc(O)c2)c(=O)c2ccccc12,.,-,-,-,-,-
Cc1cc(C)nc(SCc2ccc(C(=O)N/N=C/c3ccccn3)cc2)n1,-,?,21µM,?,-,-
CCSc1ccc([C@@H]2[C@@H]3C(=O)N(C)C(=O)[C@@H]3[C@]3(C(=O)OC)CCCCN23)cc1,-,-,?,16µM,?,-
CCc1nnc(NC(=O)c2cc(=O)c3cc(C)ccc3o2)s1,.,-,-,-,.,-
O=C(COc1ccc2c3c(c(=O)oc2c1)CCC3)N1CCN(c2ccc(F)cc2)CC1,-,?,-,?,-,-
CCc1cc(C(=O)Cc2cnn(-c3ccccc3)c2)c(O)cc1O,-,?,-,-,-,-
COc1ccc(C(C)=O)c(Oc2cc(NN3CCCCC3)c([N+](=O)[O-])cc2[N+](=O)[O-])c1,-,-,-,-,-,-
CC(=O)N1CCc2c(sc(NC(=O)c3ccc4c(c3)OCCO4)c2C#N)C1,-,-,3.7µM,4.1µM,-,-
Cc1sc2ncnc(SCC(=O)NC(C)C(C)C)c2c1C (stereo not drawn),-,-,16µM,16µM,-,-
COc1ccc(S(=O)(=O)c2c(C(=O)c3ccc(C)c(C)c3)cnc3ccc(F)cc23)cc1,.,-,6.5µM,7.3µM,.,-
CCOC(=O)c1ccc(Nc2c(-c3cccc(O)c3)nc3nc[nH]n23)cc1,.,-,?,?,.,-
COc1cccc(/C=N/NC(=O)CNC(=O)COc2ccccc2)c1O,-,?,7.3µM,6.5µM,-,-
COC(=O)c1ccccc1NC(=O)c1ccc(-c2ccc(Br)cc2)o1,-,-,1.6µM,-,-,-
O=C(Nc1ccccc1Cl)N1CCC2(CC1)Oc1ccccc1C(=O)N2Cc1ccc(F)cc1,.,-,20.6µM,?,.,-
SMILES,ASM inhibitor,TGFb inhibitor,TDP1 cell noCPT,DT40 TDP1 CPT,IL1B secr inh,HepG2 tox
CC(/C=N/Nc1nnc2c(n1)[nH]c1ccccc12)=C\c1ccco1,-,-,?,25.9µM,-,-
CCCNC(=O)c1c(N)n(-c2cccc(OC)c2)c2nc3ccccc3nc12,-,?,?,?,-70.9,-
NC(=O)Cn1cc(/C=N\NS(=O)(=O)c2ccc(F)cc2)c2ccccc21,-,-,23µM,-,-,-
N#C/C(=C(/O)CCl)c1nc2c(s1)CCc1ccccc1-2,-,?,13µM,11.6µM,-95.1,-
Cc1ccc(C(C)C)c(OCC(=O)NNC(=O)Nc2ccccc2)c1,-,?,?,-,-76,-
CCOC(=O)[C@H]1[C@H]2COc3ccc(OC)cc3[C@@H]2N2C(=O)CN(CCc3c[nH]c4ccccc34)C(=O)[C@@]12C,-,?,?,?,-,-
O=C(O)Cn1nc(-c2ccc(F)cc2)oc1=O,-,-,?,16µM,-,-
c1ccc(Oc2cccc(OCCCCN3CCCC3)c2)cc1,-,?,18µM,?,-,-
CCOC(=O)c1cnc2cc(-c3ccc(OCC)cc3)nn2c1-c1ccccc1,.,-,8.2µM,14.6µM,.,-
CC(=O)c1c(O)c(C)c(O)c2c1OC1=CC(=O)/C(=C(/C)N)C(=O)C12C (stereo not drawn),.,-,8.2µM,15µM,-,-
COc1ccc(-n2c(C)c([N+](=O)[O-])c3ccc(O)c(CN4CCCCC4)c32)cc1,-,-,?,16.4µM,-68.2,-
COc1ccc(NC(=O)N2CCCC3(CCN(C(=O)c4ccco4)CC3)C2)cc1,.,.,-,-,.,.
Cc1[nH]n(-c2ccccc2)c(=O)c1N=Nc1ccccc1C(=O)O,-,-,?,?,-,-
COc1ccccc1-n1cnc(N)c1C(=O)c1ccccc1,-,-,8.2µM,9.2µM,-,-
CSc1cccc(NC(N)=S)c1,-,-,?,-,-,-
COc1ccc(OC)c(N(CC(=O)NCCSC2CCCCC2)S(=O)(=O)c2ccccc2)c1,-,-,?,?,-,-
Cc1nn(C)c2c1c(-c1ccccc1)cc(=O)n2CC(=O)NC(C)(C)C,.,-,?,?,.,-
COc1ccc(S(=O)(=O)c2c(Nc3ccc(F)cc3)sc(C(=O)c3ccc(C)cc3C)c2N)cc1,.,-,?,?,.,-
Cc1ccc2nc(N(CCCN(C)C)C(=O)CCc3ccccc3)sc2c1,-,?,?,?,.,-
Cc1ccc(OC(C)C(=O)Nc2ccncc2)cc1 (stereo not drawn),-,-,13µM,?,-,-
COc1ccc(NC(=O)CNc2ccc(OC)c(S(=O)(=O)N3CCOCC3)c2)cc1,.,-,-,-,-,-
CCN(C(=O)COC(=O)c1cccc(S(=O)(=O)N2CCOCC2)c1)C1CCS(=O)(=O)C1 (stereo not drawn),-,-,-,-,-,-
